Our source for the cell viability values is the supplement of paper PMC6522484.

SMILES strings stand for the structures. ± gives the standard deviation of the averaged measurements.

This experiment concerns SW480. Description: cell viability (CellTiter-Glo) relative to plate median (fraction of plate median); higher = more viable cells. Conditions: 5 µM; treatment time 24 h; reporter: 7TFP. The method in brief:
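Cells were seeded in 384-well plates; these were colorectal cancer lines stably transduced with lentiviral 7TFP or TCF4/Wnt firefly luciferase reporters. After 24 h, library compounds went in at a final 5 µM, and exposure lasted 24 h. Parallel plates were then read for firefly luciferase or CellTiterGlo luminescence, each well normalised to its plate median, with two independent replicates averaged.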
Background: ATP-based viability assays read luminescence as a measure of living cells.
The molecule `CN1CCC(=C2c3ccccc3Sc3ccccc32)CC1` returned a cell viability of 1.03 ± 0.059.

On to `CC(C)c1c(O)c(-c2cc3c(c(C(C)C)c2O)CCC2C(C)(C)CCC[C@]32C)cc2c1CCC1C(C)(C)CCC[C@]21C` (stereo not given in full), for which the cell viability amounted to 1.02 ± 0.035. On to `CC(C)CCC[C@@H](C)[C@H]1CC[C@H]2[C@@H]3CC=C4C[C@@H](O)CC[C@]4(C)[C@H]3CC[C@]12C`, for which the cell viability worked out at 1.015 ± 0.0071.

The molecule `O=c1occ(C(O)CO)c2cccc(O)c12` (stereo not given) [Oospoglycol] registered a cell viability of 0.976 ± 0.09. The molecule `O=C(NC(Cc1cc(=O)[nH]c2ccccc12)C(=O)O)c1ccc(Cl)cc1` (stereo not given) yielded a cell viability of 0.931 ± 0.024. Molecule `NC[C@@H]1O[C@@H](O[C@H]2[C@H](O)[C@@H](O[C@H]3O[C@H](CO)[C@@H](O)[C@H](N)[C@H]3O)[C@H](N)C[C@@H]2N)[C@@H](O)[C@H](O)[C@H]1O` gave a cell viability of 0.94 ± 0.0042. For `O=C1C=C2CC3(O)COc4c(ccc(O)c4O)C3=C2C=C1O` (stereo not given), the cell viability was 1.06 ± 0.13.

Regarding `CC[C@H](CC[C@@H](C)[C@H]1CC[C@H]2[C@@H]3CC=C4C[C@@H](O)CC[C@]4(C)[C@H]3CC[C@]12C)C(C)C` [beta-SITOSTEROL], the cell viability was 1.13 ± 0.014. For `CCCCCC(=O)O[C@]1(C(C)=O)CC[C@H]2[C@@H]3CCC4=CC(=O)CC[C@]4(C)[C@H]3CC[C@@]21C` the value was 0.972 ± 0.018; for `CCCCC/C=C/CCC(=O)N[C@H]1[C@H](Oc2c3cc4cc2Oc2ccc(cc2Cl)[C@@H](O[C@@H]2O[C@H](CO)[C@@H](O)[C@H](O)[C@H]2NC(C)=O)[C@@H]2NC(=O)[C@H](NC(=O)[C@@H]4NC(=O)[C@H]4NC(=O)C(Cc5ccc(c(Cl)c5)O3)NC(=O)[C@H](N)c3ccc(O)c(c3)Oc3cc(O)cc4c3)c3ccc(O)c(c3)-c3c(OC4O[C@H](CO)[C@@H](O)[C@H](O)[C@@H]4O)cc(O)cc3[C@@H](C(=O)O)NC2=O)O[C@H](CO)[C@@H](O)[C@@H]1O` (stereo not given in full) [TEICOPLANIN [A(2-1) shown]], 1.02 ± 0.083.
